Measurements published in PubChem BioAssay (EPA / NIEHS).
“And” between values parts separate entries of the source, which are not always exact repeats. Equal values may be shown once. The source made the active and inactive calls. How the source made its calls: active means hit-call score of the fitted dose curve at least 0.9, where 1 is the maximum; inactive means score below 0.9.

These molecules were tested on DNA damage-inducible transcript 3 (DDIT3), DDIT3 (gene 1649) (assay: LTEA_HepaRG_DDIT3: Life Technologies and Expression Analysis (LTEA) Assay for DNA damage-inducible transcript 3 (DDIT3) using HepaRG (AID 2283488)). Conditions: mRNA level, 48 h; actives raise or lower the signal.
Method: LTEA_HepaRG is a cell based, multiplexed-readout assay that uses HepaRG, a human liver cell line, with measurements taken at 48 hours after chemical dosing on a 96-well plate.LTEA_HepaRG_DDIT3 is one of 102 assay component(s) measured in the LTEA HepaRG cell culture assay. It is a marker of Oxidative Stress.Data from the assay component LTEA_HepaRG_DDIT3 was analyzed into 1 endpoint. This assay endpoint, LTEA_HepaRG_DDIT3, was analyzed with bidirectional fitting relative to DMSO as the negative control and baseline of activity. Using a type of inducible reporter, measures of mRNA induction for gain or loss-of-signal activity can be used to understand regulation of transcription factor activity. To generalize the intended target to other relatable targets, this assay endpoint is annotated to the dna binding intended target family, where the subfamily is basic leucine zipper.
A total of 1060 chemcials from the ToxCast library were tested in eight-point concentration-response experiments. Cell culture and cytotoxicity assays were conducted at Thermo Fisher Scientific's Custom Services facility (Madison, WI). A single lot of human HepaRG cells (Thermo Fisher Scientific, Frederick, MD) was used for the cell culture experiments. 96-well format collagen type I coated plates of human HepaRG cells were prepared using established methods. Briefly, cryopreserved HepaRG cells were thawed, plated at a density of approximately 100,000 cells/well in HepaRG Thaw, Plate, and General Purpose media (HPRG770, Thermo Fisher Scientific), and incubated for 48 hours. 0.5% DMSO was selected as vehicle control to balance the requisite need of DMSO in HepaRG cultures to maintain differentiation (for example, baseline metabolism, proportions of hepatocytes vs. cholangiocytes), while enabling further hepatic receptor pathway activation (for example, PXR and CAR) in response to chemical exposure. 48 hours after plating, the culture medium was replaced with HepaRG Serum-Free Incudtion Media. Cells were exposed to each test chemical in duplicate and maintained in CO2 incubators for another 48 hours. Chemical plates were thawed to room temperature and 200x concentrations of treatment groups were prepared. 8-point conentration-reponse curves were made with the highest exposure at 100 uM, followed by half-log dilutions, all in 0.5% DMSO. Each test plate contained variouse controls, induction positive controls (1mM phenobarbital), cytotoxicity positive controls ([…] aflatoxin B1), vehicle controls (0.5% DMSO), and total lysis controls (0.5% DMSO). Cell morphology images were taken using an Essen IncuCyte FLR automated microscope, with six 96-well plates imaged in about 24 minutes. Images were captured and exported and JPEG files. Spent culture media was transfered to black-well plates for the LDH assay, and remaining media was sorted at -80 C for later use. Cells were treated with RLT buffer and frozen until shipped for gene expression analysis. Total RNA was isolated from the cell suspension in 75 uL of Buffer RLT (Qiagen, Germantown, MD 20874) by Quintiles/Expression Analysis (Durham, NC) using a custom isolation procedure. Total RNA from each plate well was transferred to a preamplification plate. Fluidigm's 96.96 Dynamic ArrayTM (Fluidigm, Amsterdam, the Netherlands) technology was used for gene expression analyses by quantitative reverse transcription polymerase chain reaction (qRT-PCR, performed by Quintiles/Expression Analysis, Durham, NC)89. Standard TaqManTM Assays (Applied Biosystems/ThermoFisher Scientific, Foster City, CA) were used to assess the expression of 93 genes selected based on their selectivity and sensitivity to important hepatic receptors known to be modulated by environmental chemicals; importance in human hepatocyte functionality; and hepatotoxicity. […]
For `COc1c(Cl)ccc(Cl)c1C(=O)O`, the outcome was “inactive”.
For `C#CCOC(=O)[C@@H](C)Oc1ccc(Oc2ncc(Cl)cc2F)cc1`, the outcome was “inactive”.
For `S=C([S-])NCCNC(=S)[S-].[Mn+2]`, the AC50 was 6.1 µM (active).
In the case of `O=C(c1ccccc1)C1CCCCC1`, the outcome is reported as “inactive”.
In the case of `CCOC(=O)COc1cc(-n2ncc(C(F)(F)F)c(C)c2=O)c(F)cc1Cl`, the outcome is reported as “inactive”.
For `CCC(C)OC(=O)N1CCCCC1CCO` (stereo not given), the outcome was “inactive”.
`CSC(=O)c1cccc2nnsc12` was tested, and the outcome was “inactive”.
With `CCCOC(=O)NCCCN(C)C` the outcome was “inactive”.
For `O=C(O)C1(C(=O)Nc2ccc(Cl)cc2Cl)CC1`, the outcome was “inactive”.
For `CC1(C)C(C=C(Cl)Cl)C1C(=O)OCc1cccc(Oc2ccccc2)c1` (stereo not given), the outcome was “inactive”.
With `CCOC(=O)c1ccc(O)cc1` the outcome was “inactive”.
In the case of `C#C[C@]1(O)CC[C@H]2[C@@H]3CCC4=CC(=O)CC[C@@H]4[C@H]3CC[C@@]21CC`, the outcome is reported as “inactive”.
For `Cc1nn(C)c(Oc2ccccc2)c1C=NOCc1ccc(C(=O)OC(C)(C)C)cc1`, the AC50 was 3.27 µM (active).
For `COC(=O)CSc1cc(N=c2sc(=O)n3n2CCCC3)c(F)cc1Cl`, the outcome was “inactive”.
In the case of `CC(C)(c1ccc(O)cc1)c1ccc(O)cc1`, the outcome is reported as “inactive”.
In the case of `CCCCOCCOCCOCc1cc2c(cc1CCC)OCO2`, the outcome is reported as “inactive”.
For `CCCCC(CC)COC(=O)c1ccccc1C(=O)O` (stereo not given), the outcome was “inactive”.
In the case of `O=C(Nc1ccc([N+](=O)[O-])cc1Cl)c1cc(Cl)ccc1O`, the AC50 is reported as 3.35 µM (active).
For `CCN(CC)C(=O)c1cccc(C)c1`, the outcome was “inactive”.
In the case of `CC(=O)[C@H]1CC[C@H]2[C@@H]3CCC4=CC(=O)CC[C@]4(C)[C@H]3CC[C@]12C`, the AC50 is reported as 27.2 µM (active).
For `CCSC(=O)N(CC(C)C)CC(C)C`, the outcome was “inactive”.
`N[C@@H](Cc1cc(I)c(Oc2ccc(O)c(I)c2)c(I)c1)C(=O)O` was tested, and the AC50 was 49.7 µM (active).
In the case of `CCCCCCC(C)OC(=O)COc1nc(F)c(Cl)c(N)c1Cl` (stereo not given), the outcome is reported as “inactive”.
In the case of `CCCN(CCC)c1c([N+](=O)[O-])cc(C(F)(F)F)c(N)c1[N+](=O)[O-]`, the outcome is reported as “inactive”.
In the case of `CC(C)(C)[C@@H](O)[C@@H](Cc1ccc(Cl)cc1)n1cncn1`, the outcome is reported as “inactive”.
With `COCCO` the outcome was “inactive”.
In the case of `CCCCOC(=O)C(C)Oc1ccc(Oc2ccc(C(F)(F)F)cn2)cc1` (stereo not given), the outcome is reported as “inactive”.
`N#CSCSc1nc2ccccc2s1` was tested, and the outcome was “inactive”.
With `OB(O)O` the outcome was “inactive”.
With `CCOC(=O)C(C)Oc1ccc(Oc2cnc3cc(Cl)ccc3n2)cc1` (stereo not given) the outcome was “inactive”.
For `CC(C)CCCCCCc1ccc(O)cc1`, the outcome was “inactive”.
In the case of `c1ccc2[nH]c(-c3cscn3)nc2c1`, the outcome is reported as “inactive”.
For `CCCCOC(=O)[C@@H](C)Oc1ccc(Oc2ccc(C(F)(F)F)cn2)cc1`, the outcome was “inactive”.
`c1ccc(Nc2ccccc2)cc1` was tested, and the outcome was “inactive”.
For `Oc1ccc(C(c2ccc(O)cc2)C(Cl)(Cl)Cl)cc1`, the AC50 was 80.3 µM (active).
`CCOC(=O)C(C)Oc1ccc(Oc2nc3ccc(Cl)cc3o2)cc1` (stereo not given) was tested, and the outcome was “inactive”.
For `CCCCCOC(=O)COc1cc(N2C(=O)C3=C(CCCC3)C2=O)c(F)cc1Cl`, the outcome was “inactive”.
For `S=C(S)NCCNC(=S)S.[Mn+2].[S-]C([S-])=NCCN=C([S-])[S-].[Zn+2]`, the AC50 was 3.87 µM (active) and 1.87 µM (active) and 1.64 µM (active).
`COC(=O)c1ccc(I)cc1S(=O)(=O)NC(=O)Nc1nc(C)nc(OC)n1` was tested, and the outcome was “inactive”.
For `CCCN(CCC)C(=O)SCC`, the outcome was “inactive”.
